Measured values taken from PubChem BioAssay (NCATS).
Inconclusive results are not listed. A call without a number means that no potency is given here. Values without a mark were called inactive. Activity calls are given as the source filed them. Calls come from the whole dose curve; as a rule, active = well fitted cell-killing curve with a large enough effect; inconclusive = small, poorly fitted or top-dose-only effect, or effect the other way; inactive = no such curve, though single readings can be large or run the other way.

Key:
[1] = Viability qHTS for spleen associated tyrosine kinase inhibitor (SYKi) naive MV4-11 cells (AID 1963823); note: nearly all actives have a fitted effect of over 40% in size
Summary of the method: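 Read-out: CellTiter-Glo luminescence. Exposure: 72 hr, 37 C, 5% CO2, 95% humidity. Cells: MV4-11 without SYK inhibitor history, 500/well, qHTS format.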

[2] = Viability qHTS for spleen associated tyrosine kinase inhibitor (SYKi) drug resistant MV4-11 cells (AID 1963824); note: nearly all actives have a fitted effect of over 35% in size
Summary of the method: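 CellTiter-Glo luminescence, read 10 min after reagent addition, reports viability after a 72 hr compound exposure. Cells are an MV4-11 line made resistant to SYK inhibition, seeded at 500 per well onto compound-containing plates.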
Potency is the fitted concentration of half-maximal effect.

| Structure (SMILES) | Potency [1] | Potency [2] | viability (% of control) [1] | viability, % of control [2] |
| --- | --- | --- | --- | --- |
| COc1c2c(c(C)c3c1C(=O)OC3)OC1(C)CC(O)C3(O)C(C)(C)OC(=O)CCC3(C)C1C2 (stereo not drawn) | inactive | inactive |  |  |
| O=C(O[C@H]1[C@@H]2C=CO[C@@H](O[C@@H]3O[C@H](CO)[C@@H](O)[C@H](O)[C@H]3O)[C@@H]2[C@@]2(CO)O[C@@H]12)c1ccc(O)c(O)c1 | inactive | inactive |  |  |
| CCOC(=O)CCC(=O)O[C@H]1[C@H](O[C@@H]2[C@@H](C)[C@H](O[C@H]3C[C@@](C)(OC)[C@@H](O)[C@H](C)O3)[C@@H](C)C(=O)O[C@H](CC)[C@@](C)(O)[C@H](O)[C@@H](C)C(=O)[C@H](C)CC2(C)O)O[C@H](C)C[C@@H]1N(C)C (stereo partly drawn) | inactive | inactive |  |  |
| C=CC1(C)CC(OC(=O)C(=C)C(O)COC(C)=O)C(C(=C)C(=O)OC)C(O)C1C(=C)CO (stereo not drawn) | 8.93 µM (active) | 10 µM (active) |  |  |
| COc1ccc(-c2ccc3c(N4CCOCC4)nc(N4CC(C)OC(C)C4)nc3n2)cc1CO (stereo not drawn) | 0.291 µM (active) | 1.03 µM (active) |  |  |
| C[C@H]1CC[C@H]2[C@@H](C=C[C@@](C)(O)[C@]2(C)C(=O)CCO)C1 | inactive | inactive |  |  |
| COc1cc(O)c2c(c1)C1OC1C[C@H](O)[C@H](O)C(=O)/C=C\C[C@H](C)OC2=O (stereo partly drawn) | 3.26 µM (active) | 4.61 µM (active) |  |  |
| COc1ccc(CCc2nc3cc(-c4c(C)noc4C)ccc3n2CC(C)N2CCOCC2)cc1Cl (stereo not drawn) | 4.11 µM (active) | 5.17 µM (active) |  |  |
| COc1cc([C@H]2OC[C@@H]3[C@@H](c4ccc(O[C@@H]5O[C@H](CO)[C@@H](O)[C@H](O)[C@H]5O)c(OC)c4)OC[C@]23O)ccc1O | inactive | inactive |  |  |
| Cn1ncc(Cl)c1-c1cc(C(=O)N[C@H](CN)Cc2ccc(F)c(F)c2)oc1Cl | 2.59 µM (active) | 8.2 µM (active) |  |  |
| C=C(C(=O)O)C1CC(O)C2(C)CCCC(C)(O)C2C1 (stereo not drawn) | inactive | inactive |  |  |
| C=C1CCC2(OC1)OC1CC3C4CC=C5CC(O)CC(O[C@@H]6OC[C@@H](O)[C@H](O)[C@H]6O)C5(C)C4CCC3(C)C1(O)C2C (stereo partly drawn) | inactive | inactive |  |  |
| COc1ccccc1OCCNCC(O)CCOc1cccc2[nH]c3ccccc3c12 (stereo not drawn) | 9.2 µM (active) | 9.2 µM (active) |  |  |
| COc1cc2ncnc(N3CCC(Oc4cnc5ccccc5n4)C3)c2cc1OC (stereo not drawn) | 0.58 µM (active) | 0.411 µM (active) |  |  |
| COC(=O)[C@@H]1C2CC3c4[nH]c5ccccc5c4CCN3CC2CC[C@@H]1O (stereo partly drawn) | inactive | inactive |  |  |
| CC(CCC1(O)OC2CC3C4CC=C5CC(O[C@@H]6O[C@H](CO)[C@@H](O[C@@H]7O[C@@H](C)[C@H](O)[C@@H](O)[C@H]7O)[C@H](O)[C@H]6O[C@@H]6O[C@@H](C)[C@H](O)[C@@H](O)[C@H]6O)CCC5(C)C4CCC3(C)C2C1C)CO[C@@H]1O[C@H](CO)[C@@H](O)[C@H](O)[C@H]1O (stereo partly drawn) | 3.48 µM (active) | 3.48 µM (active) |  |  |
| CC12CCC(C(OC3OC(COC4OCC(O)(CO)C4O)C(O)C(O)C3O)C1)C(C)(C)O2 (stereo not drawn) | inactive | inactive |  |  |
| N#CCc1ccc(O)cc1O[C@@H]1O[C@H](CO)[C@@H](O)[C@H](O)[C@H]1O | inactive | inactive |  |  |
| CC1CCC23COC(=O)C2=CC(O)CC3C1(C)CCc1ccoc1 (stereo not drawn) | inactive | inactive |  |  |
| Cc1nc2ccc(CN(C)c3ccc(C(=O)NC(CCC(=O)O)C(=O)O)s3)cc2c(=O)[nH]1 (stereo not drawn) | 0.0065 µM (active) | 0.0073 µM (active) |  |  |
| CC(CCc1ccc(O)cc1)O[C@@H]1O[C@H](CO[C@@H]2OC(CO)[C@H](O)[C@H]2O)[C@@H](O)[C@H](O)[C@H]1O (stereo partly drawn) | inactive | inactive |  |  |
| CC1(C)CC[C@]2(C(=O)O)CC[C@]3(C)C(=CCC4[C@@]5(C)CC[C@H](O[C@@H]6O[C@H](C(=O)O)[C@@H](O)[C@H](O[C@@H]7O[C@H](CO)[C@H](O)[C@H](O)[C@H]7O)[C@H]6O[C@@H]6O[C@H](CO)[C@@H](O)[C@H](O)[C@H]6O)C(C)(C)C5CC[C@]43C)[C@@H]2C1 (stereo partly drawn) |  |  | 77.5% [at 4.97 µM] | 75.1% [at 4.97 µM] |
| CC(=O)O[C@H]1[C@H](OC(=O)C(C)C)[C@]2(C)OC3(CC[C@]2(C)[C@H]2CCC[C@]4(CO4)[C@]12C)COC(=O)C3 (stereo partly drawn) | inactive | inactive |  |  |
| C=C1C(=O)O[C@@H]2[C@H]1CC[C@H](C)C(CCC(=O)O)C2(C)O (stereo partly drawn) | 5.8 µM (active) | 2.31 µM (active) |  |  |
